# High-throughput results (PubChem)
# Rows were chosen to be rich in hits. Some 4.8% of all compounds tested hit in one or more screens of this group.
# ssDAF12 agonist: S. stercoralis DAF-12 activation, primary screen; HEK293 ssDAF-12/GRIP1 lit1-tk-luc reporter, luminescence; % of 3 µM dafachronic acid response; activation, % at 6.8 µM; 370,000 tested, 1% active;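 active means activation above the mean over all tested compounds plus 3 SD, cut at about 0.9% in these data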;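 further: 0% = DMSO-only wells and 100% = 3 µM delta7-dafachronic acid wells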
# hcDAF-12 act: activators of H. contortus DAF-12 nuclear receptor. activation, % at 6.8 µM. 370,000 tested, 1.4% active. HEK293 hcDAF-12 lit1-tk-luc reporter, luminescence; 0% DMSO, 100% Δ7-dafachronic acid. AID 652067;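 active means activation above the mean of all tested compounds plus 3 SD, cut at about 5.5% in these data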;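 further: 100% = response to 3 µM Δ7-dafachronic acid high control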
# hgDAF-12 ag: hgDAF-12 agonism, primary luciferase screen; activation, % at 6.8 µM; AID 687014; HEK293 GAL4-hgDAF12 UAS-luciferase reporter, agonist luminescence; normalized to butyrate control; 370,000 tested, 1.8% active;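 active means activation above a cutoff set at the mean of all screened compounds plus 3 SD, cut at about 10% in these data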;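 further: 0% = DMSO wells and 100% = sodium butyrate wells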
# DAX1 inh-1: inhibits human nuclear receptor DAX1; inhibition, % at 6.75 µM; 340,000 tested, 0.99% active; HEK293 Gal4-DAX1 luciferase reporter, luminescence; AID 504766;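 active means inhibition above the mean over all tested compounds plus 3 SD, cut at about 4.2% in these data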;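 further: 0% = DAX1-transfected cells with DMSO and 100% = empty-vector control cells with DMSO; inhibition shows as a rise in luminescence from relieved DAX1 repression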
# DAX1 inh-2: inhibitors of DAX1 repression of SF-1 activated StAR promoter; 370,000 tested, 1.1% active; inhibition, % at 6.8 µM; HEK293T StAR-luciferase reporter, SF-1/DAX-1 repression relief; AID 652010;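 active means inhibition above the mean over all tested compounds plus 3 SD, cut at about 3.6% in these data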;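 further: 0% = DAX-1 cells with DMSO and 100% = cells lacking DAX-1 with DMSO; higher inhibition means more luminescence from relief of DAX-1 repression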
# Rev-erbA mod: modulates human Rev-erb alpha binding to DNA. P20393. Rev-erbα–FITC-DNA binding, fluorescence polarization, 90 min. activity, % at 10 µM. 370,000 tested, 0.79% active. AID 1259318;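 active means activity above about 14%, limit read from the data; passing the limit was not always enough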;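 further: 0% = DMSO wells with 35 nM protein and 100% = DMSO wells with 750 nM protein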
# Target sequence (P20393 whole entry, looked up): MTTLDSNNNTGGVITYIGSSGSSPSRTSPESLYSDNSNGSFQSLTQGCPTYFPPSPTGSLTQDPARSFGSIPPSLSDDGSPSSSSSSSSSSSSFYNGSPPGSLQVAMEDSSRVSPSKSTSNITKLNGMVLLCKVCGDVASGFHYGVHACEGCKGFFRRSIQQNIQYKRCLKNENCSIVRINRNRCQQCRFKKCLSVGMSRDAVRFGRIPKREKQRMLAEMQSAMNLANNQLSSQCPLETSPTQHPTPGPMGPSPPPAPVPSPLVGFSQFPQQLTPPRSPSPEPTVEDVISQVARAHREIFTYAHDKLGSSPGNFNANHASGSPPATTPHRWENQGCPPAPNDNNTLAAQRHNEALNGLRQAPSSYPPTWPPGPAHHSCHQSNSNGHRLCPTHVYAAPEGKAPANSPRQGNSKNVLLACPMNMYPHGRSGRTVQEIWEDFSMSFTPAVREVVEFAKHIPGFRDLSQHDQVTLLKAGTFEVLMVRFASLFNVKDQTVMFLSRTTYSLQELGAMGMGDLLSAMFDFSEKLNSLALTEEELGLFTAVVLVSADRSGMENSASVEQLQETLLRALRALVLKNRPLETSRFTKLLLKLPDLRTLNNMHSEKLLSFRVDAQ
# The depositor's hits bear a star; · = no result shown.
SMILES,ssDAF12 agonist,hcDAF-12 act,hgDAF-12 ag,DAX1 inh-1,DAX1 inh-2,Rev-erbA mod
O=c1oc2ccccc2n1Cc1cccc(Cl)c1,-2,-3,2,6.4*,0,8
COCc1c(C(=O)Nc2ccc(Cl)cc2F)oc2ccccc12,-1,5,3,4,0,0
Cc1cc(NC(=O)CN2CCN(c3ccccc3O)CC2)no1,1.1*,0,0,0,0,-8
CCOc1ccc(NC(=O)Cc2ccccc2)c([N+](=O)[O-])c1,-1,0,4,-1,-1,0
O=c1c(-c2cccc([N+](=O)[O-])c2)[n+]([O-])c2ccccc2n1O,-1,1,2,6.5*,0,1
C[C@H]1Cn2cnc(C(=O)N3CCN(c4ccccc4)CC3)c2C(=O)N1,-1,0,-2,·,-1,-3
CCCCC(=O)Nc1nc2ccc(C(=O)OC)cc2s1,-1,1,11*,0,2,-3
Cc1ccc(-n2ncc3c(SCc4ccccc4)ncnc32)cc1,0,6.5*,12*,1,2,-1
Cc1cc(NC(=O)CSc2nnc(-c3ccncc3)n2C)n(-c2ccccc2)n1,-1,-1,-1,6.0*,0,-1
CCOc1ccc(Nc2ccc(N3C(=O)CCC3=O)cc2[N+](=O)[O-])cc1,-1,6.2*,2,2,0,7
O=C(COc1ncnc2ccccc12)c1ccc2c(c1)OCCO2,0,5,11*,2,2,-1
CCOC(=O)C1=C(C(=O)OCC)C2N(Cc3ccc(C#N)cc3)c3ccccc3[C@@]23C[C@@H](C(=O)OC)N(S(=O)(=O)c2cccs2)C3=N1 (stereo not given in full),-1,0,-2,·,0,-7
COc1ccc(C(=O)OCCN2CCN(C3CN(Cc4cn(Cc5cccc(C)c5)nn4)S(=O)(=O)C3)CC2)cc1OC (stereo not given),-2,-5,-2,·,-4,-1
O=C(Nc1ccc2[nH]ncc2c1)c1ccccc1,0,3,7,2,1,4
CC(=O)C1(C(=O)N2CCOCC2)CC(c2ccccc2C(F)(F)F)=NO1 (stereo not given),-1,-2,3,·,0,4
O=C(NNS(=O)(=O)c1ccc(Cl)cc1Cl)c1cc2ncc(C(F)(F)F)cc2s1,1,6.0*,4,-1,0,0
CC(C)(C)NC(=O)c1nn2c(C(F)(F)F)cc(-c3ccccc3)nc2c1Br,-1,4,0,-1,0,-3
CCCCCC1CCC(c2ccc(/C(N)=N/O)cc2)CC1 (stereo not given),-1,1,-2,5.5*,0,3
COC(=O)[C@H]1[C@@H](O)[C@@]2(O)c3c(OC)cc(OC)cc3O[C@@]2(c2ccc(OC)cc2)[C@@H]1c1ccc(F)cc1,-2,-5,-14,·,-7,1
CSCCC(NC(=O)c1ccc(Cl)cc1)C(=O)OCC(C)=O (stereo not given),-2,1,0,5.6*,1,4
O=C(NCCN1CCC(Cc2ccccc2)CC1)C1CCCN(S(=O)(=O)c2ccc(Cl)s2)C1 (stereo not given),-2,-4,-1,·,-1,3
O=C(O)c1cn(C2CC2)c2cc(N3CCNCC3)c(F)cc2c1=O,·,·,·,·,·,1
CC(=O)c1sc(NC(=O)C2COc3ccccc3O2)nc1C (stereo not given),0,0,4,-2,3,-5
O=C(Nc1ccc(Cl)cc1)Nc1cnccn1,-2,-1,7,4,0,0
Cc1ccccc1C(=O)Oc1ccc2ccc(O)cc2c1,-1,2,10*,4.7*,1,0
CCOC(=O)[C@@]12CCC3=C1N(CCC3)C(=O)[C@H](CC(=O)NCc1cccs1)C2,-1,0,3,·,-2,-3
Cc1nn(-c2ccc(F)cc2)c2sc(C(=O)OCC(=O)N3CCC(C)CC3)cc12,-1,1,1,6.3*,-1,-4
O=C(Nc1ccccc1)OC1CCCCc2cccnc21 (stereo not given),1.7*,-1,-1,0,0,-2
COC(=O)C1=C(C)N(Cc2ccccc2C(F)(F)F)C(=NCc2ccccc2C(F)(F)F)NC1c1ccc(C(F)(F)F)cc1 (stereo not given),0,0,4,·,0,1
